Laboratory results published in PubChem BioAssay (NCATS).
Results filed as inconclusive are left out. Where a call stands in place of a potency, no number is given. A number with no mark means an inactive call. The source made the active and inactive calls. The call rests on the fitted dose curve; in most records, active means well fitted curve in the direction sought with a large enough effect; inconclusive means small, poorly fitted or top-dose-only effect, or another doubt; inactive means no such curve, though single readings can be large; an effect the other way counts as inactive or inconclusive.

Tests used:
[1] = Primary qHTS for inhibitors of La Crosse Virus (LACV) - induced cell death in SH-SY5Y cells (AID 1508616);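 further: top concentration of the series differs between compounds; higher means more rescue of cells from virus-induced death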
How it was run: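 SH-SY5Y, 6000 cells/well; cpd via pin tool in DMSO; LACV 0.01 MOI; 6 d 37C 5% CO2; ATPLite, 5 min RT; luminescence normalized to ±virus DMSO controls.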

[2] = target: Calcium and integrin-binding protein 1 (Homo sapiens) (UniProt Q99828); test: Primary qHTS for Identification of Calcium Integrin Binding Protein 1 (CIB1) Competitor (AID 1508620);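 further: GST tagged CIB1 binding a fluorescein labelled alphaIIb integrin peptide tracer; top concentration of the series differs between compounds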
How it was run: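 CIB1-GST (1 uM final) and compound incubated 15 min at room temperature before adding FITC-alphaIIb peptide tracer (100 nM final). Competition for binding read by fluorescence polarization (ex 480, em 540) after another 15 min at room temperature.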

[3] = target: Calcium and integrin-binding protein 1 (Homo sapiens) (UniProt Q99828); test: Confirmatory qHTS for Identification of Calcium Integrin Binding Protein 1 (CIB1) Competitor (AID 1508617); further: potency means the concentration at half of the fitted maximal effect; nearly all actives have a fitted effect of over 65% in size
How it was run: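 Confirmatory qHTS measures displacement of a FITC-alphaIIb peptide (100 nM) from CIB1-GST (1 uM) by fluorescence polarization. Calcium-containing HEPES buffer, pH 7.4; two 15 min room-temperature incubations.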

[4] = target: Calcium and integrin-binding protein 1 (Homo sapiens) (UniProt Q99828); test: Validation qHTS for Identification of Calcium Integrin Binding protein 1 (CIB1) Competitor (AID 1508618)
How it was run: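 Displacement of FITC-alphaIIb peptide (100 nM) from CIB1-GST (1 uM) is monitored by polarization in quantitative HTS format; buffer carries 5 mM CaCl2 and 125 mM NaCl at pH 7.4, incubations are at room temperature.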

Sequence of Calcium and integrin-binding protein 1 (Homo sapiens) (Q99828 whole entry, looked up): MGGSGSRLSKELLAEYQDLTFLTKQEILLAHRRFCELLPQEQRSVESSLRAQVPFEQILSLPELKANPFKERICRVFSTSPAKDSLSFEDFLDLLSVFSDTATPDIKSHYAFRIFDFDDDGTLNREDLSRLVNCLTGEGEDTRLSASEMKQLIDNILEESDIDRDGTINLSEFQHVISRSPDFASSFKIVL

Fc1cc(Br)ccc1CBr
outcome [1]: inactive | outcome [2]: inactive

OCCCBr
outcome [1]: inactive | outcome [2]: inactive

CO/C=C(/C(=O)OC)c1ccccc1Oc1cc(Oc2ccccc2C#N)ncn1
outcome [1]: inactive | outcome [2]: inactive

CC(C)NCC(O)c1ccc([N+](=O)[O-])cc1 (configuration not stated)
outcome [1]: inactive | outcome [2]: inactive

O=[N+]([O-])c1c(Cl)c(Cl)cc(Cl)c1Cl
outcome [1]: inactive | outcome [2]: inactive

COC(=O)[C@@H](N)CCCN=C(N)N[N+](=O)[O-]
outcome [1]: inactive | outcome [2]: inactive

CC[C@@]1(O)C(=O)OCc2c1cc1n(c2=O)Cc2cc3ccccc3nc2-1
outcome [1]: inactive | outcome [2]: inactive

Cc1ccc(Cl)c(O)c1
outcome [1]: inactive | outcome [2]: inactive

CCCCC(CC)COC(=O)c1ccccc1C(=O)OCC(CC)CCCC (configuration not stated)
outcome [1]: inactive | outcome [2]: inactive

CC(O)CN1CCN(CC(=O)[O-])CCN(CC(=O)[O-])CCN(CC(=O)[O-])CC1.[Gd+3] (configuration not stated)
outcome [1]: inactive | outcome [2]: inactive

CC[C@@H](C(N)=O)N1CCCC1=O
outcome [1]: inactive | outcome [2]: inactive

O=[N+]([O-])c1c2ccccc2cc2ccccc12
outcome [1]: inactive | outcome [2]: inactive

CC(=O)NCCc1c[nH]c2ccccc12
outcome [1]: inactive | outcome [2]: inactive

CC(C)(C)C(O)C(Oc1ccc(Cl)cc1)n1cncn1 (configuration not stated)
outcome [1]: inactive | outcome [2]: inactive

CCOCCOC(C)=O
outcome [1]: inactive | outcome [2]: inactive

CC(C)(C)NC[C@H](O)c1ccc(O)cc1Cl
outcome [1]: inactive | outcome [2]: inactive

Nc1ccc(Sc2ccc(N)cc2)cc1
outcome [1]: inactive | outcome [2]: inactive

O=C(O)C(Cl)Cl
outcome [1]: inactive | outcome [2]: inactive

O=S(=O)(O)C(F)(F)C(F)(F)C(F)(F)C(F)(F)C(F)(F)C(F)(F)C(F)(F)C(F)(F)F
outcome [1]: inactive | outcome [2]: inactive

O=C(O)c1cc(Oc2ccc(C(F)(F)F)cc2Cl)ccc1[N+](=O)[O-]
outcome [1]: inactive | outcome [2]: inactive

c1cc2ccc3cccc4ccc(c1)c2c34
outcome [1]: inactive | outcome [2]: inactive

CC1=NN=C(c2ccc(N)cc2)c2cc3c(cc2C1)OCO3
outcome [1]: inactive | outcome [2]: inactive

C=CCC1=C(C)C(OC(=O)C2C(C=C(C)C)C2(C)C)CC1=O (configuration not stated)
outcome [1]: inactive | outcome [2]: inactive

O=C(O)COc1nc(Cl)c(Cl)cc1Cl
outcome [1]: inactive | outcome [2]: inactive

Nc1ccc([N+](=O)[O-])cc1
outcome [1]: inactive | outcome [2]: inactive

CC1(C)CC/C(=C/c2ccc(Cl)cc2)C1(O)Cn1cncn1 (configuration not stated)
outcome [1]: inactive | outcome [2]: inactive

O=S(=O)(c1ccc(Cl)cc1)c1ccc(Cl)cc1
outcome [1]: inactive | outcome [2]: inactive

O=C(O)CCCOc1ccc(Cl)cc1Cl
outcome [1]: inactive | outcome [2]: inactive

CCCN(CCC)c1c([N+](=O)[O-])cc(S(N)(=O)=O)cc1[N+](=O)[O-]
outcome [1]: inactive | outcome [2]: inactive

O=C(N[C@H]1CN2CCC1CC2)c1ccc(Cl)cc1
outcome [1]: inactive | outcome [2]: inactive

CC1=C(C(=O)O)N2C(=O)[C@@H](N)[C@H]2SC1
activity change [1]: -1.92% [at 1.78 µM] | outcome [2]: inactive

C=CC(=O)NCNC(=O)C=C
outcome [1]: inactive | outcome [2]: inactive

CC1=C(O)C(=O)C=C2C1=CC=C1[C@@]2(C)CC[C@@]2(C)[C@@H]3C[C@](C)(C(=O)O)CC[C@]3(C)CC[C@]12C
Potency [3]: 22.4 µM (active)

NC1CCc2cc(O)c(O)cc2C1 (configuration not stated)
outcome [4]: inactive

CNCCc1ccc(O)c(O)c1
outcome [4]: inactive
